# According to PubChem BioAssay (Tox21):
# Inconclusive results are not listed. A call without a number means that no potency is given here. Where a structure was tested more than once in an assay, its records may differ in their call. Calls of active or inactive are those of the source. Unless noted, the call rests on the fitted dose curve; in most records, active means well fitted curve in the direction sought with a large enough effect in the repeat runs; inconclusive means weak or mixed curves; inactive means no such curve, though single readings can be large; an effect the other way counts as inactive or inconclusive.
# Tests used:
# [1] = qHTS assay to identify small molecule antagonists of the retinoid-related orphan receptor gamma (ROR-gamma) signaling pathway - cell viability counter screen (AID 1159520); further: nearly all actives have a fitted effect of over 50% in size; further: potency means the concentration at half of the fitted maximal effect
# Outline: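 Tet-on ROR gamma CHO cells (1,000/well) were plated 4 hr, given compounds in DMSO for 2 hr at 37 C, then induced with 1 uM final doxycycline for 16 hr. Viability was read as ATP by CellTiter-Glo luminescence after 30 min.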
# [2] = molecular target: Nuclear receptor ROR-gamma (Homo sapiens) (UniProt P51449); assay: qHTS assay to identify small molecule antagonists of the retinoid-related orphan receptor gamma (ROR-gamma) signaling pathway (AID 1159521; further: nearly all actives have a fitted effect of over 50% in size; further: potency means the concentration at half of the fitted maximal effect)
# Outline: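 Readout: ONE-Glo luciferase luminescence, 30 min at room temperature. System: Tet-on RORγ CHO, RORE-LUC. Sequence: compound 2 h, doxycycline 1 uM final, 16 h at 37 C.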
# [3] = qHTS assay to identify small molecule agonists of the AP-1 signaling pathway - cell viability counter screen (AID 1159525; calls by dose curve; further: nearly all actives have a fitted effect of over 55% in size; further: potency means the concentration at half of the fitted maximal effect)
# Outline: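 Each titration point was normalised to DMSO and tetra n-octyl ammonium bromide controls. The read was Cell Titer Glo luminescence after 30 min at RT, following 5 h compound exposure of ME-180 AP-1-bla cells at 37 °C.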
# [4] = molecular target: Retinoic acid receptor RXR-alpha (Homo sapiens) (UniProt P19793); assay: qHTS assay to identify small molecule agonists of the RXR signaling pathway (AID 1159527; calls by dose curve; further: nearly all actives have a fitted effect of over 35% in size)
# Chain of Retinoic acid receptor RXR-alpha (Homo sapiens) (P19793 whole entry, looked up): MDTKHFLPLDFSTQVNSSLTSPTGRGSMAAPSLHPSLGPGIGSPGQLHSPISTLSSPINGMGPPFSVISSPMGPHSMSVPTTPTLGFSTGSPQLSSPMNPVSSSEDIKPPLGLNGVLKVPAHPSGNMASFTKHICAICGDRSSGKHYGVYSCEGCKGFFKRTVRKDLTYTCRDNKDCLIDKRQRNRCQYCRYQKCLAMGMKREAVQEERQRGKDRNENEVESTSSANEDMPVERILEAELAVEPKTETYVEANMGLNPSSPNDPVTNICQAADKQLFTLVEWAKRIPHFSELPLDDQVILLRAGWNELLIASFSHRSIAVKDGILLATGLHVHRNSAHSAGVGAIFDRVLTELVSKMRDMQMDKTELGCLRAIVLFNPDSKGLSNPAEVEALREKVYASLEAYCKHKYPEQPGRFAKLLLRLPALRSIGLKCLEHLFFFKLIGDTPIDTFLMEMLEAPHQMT
# Outline: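 Reporter activation is measured as beta-lactamase activity via FRET substrate cleavage (emission 460/530 nm) in HEK 293T cells expressing an RXR-alpha-driven bla construct, following 16 hr compound exposure at 37 C.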
# [5] = qHTS assay to identify small molecule agonists of the RXR signaling pathway - cell viability counter screen (AID 1159529); further: nearly all actives have a fitted effect of over 50% in size; further: potency means the concentration at half of the fitted maximal effect
# Outline: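 Tox21 10K compounds were tested for cytotoxicity against GeneBLAzer RXR-alpha HEK 293T cells grown in 2% charcoal-stripped FBS. Exposure lasted 16 hr at 37 C, 5% CO2; viability read by CellTiter-Glo luminescence.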
# [6] = qHTS assay to identify small molecule agonists of the AP-1 signaling pathway (AID 1159526; calls by dose curve; further: potency means the concentration at half of the fitted maximal effect)
# [7] = qHTS assay to identify small molecule antagonists of the retinoid acid receptor (RAR) signaling pathway - cell viability counter screen (AID 1159551); further: nearly all actives have a fitted effect of over 35% in size; further: potency means the concentration at half of the fitted maximal effect
# Outline: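 Viability of C3RL4 cells is quantified from ATP by luminescence after 6 h treatment at 37 C with compounds and 1 uM retinol.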
# [8] = qHTS assay to identify small molecule antagonists of the retinoic acid receptor (RAR) signaling pathway (AID 1159552; further: nearly all actives have a fitted effect of over 50% in size; further: potency means the concentration at half of the fitted maximal effect)
# Outline: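 Overnight-plated C3RL4 reporter cells get compound, then retinol to 1 uM final; plates sit 6 hr at 37 C, 5% CO2. A luciferase reagent is added and light output recorded after 30 min at room temperature.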
# [9] = qHTS assay to identify small molecule antagonists of the estrogen related receptor (ERR) signaling pathway from Tox21 library - cell viability counter screen (AID 1224834); further: nearly all actives have a fitted effect of over 30% in size; further: potency means the concentration at half of the fitted maximal effect
# Outline: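 In this quantitative HTS format, ERR cells receive compounds in DMSO and are incubated for 17.5 h at 37 C. Live-cell protease activity is then detected with CellTiter-Fluor.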
# [10] = molecular target: Luciferin 4-monooxygenase (Photinus pyralis) (UniProt P08659); assay: qHTS assay to identify small molecule inhibitors of firefly luciferase (AID 1224835); further: nearly all actives have a fitted effect of over 25% in size; further: potency means the concentration at half of the fitted maximal effect
# Chain of Luciferin 4-monooxygenase (Photinus pyralis) (P08659 whole entry, looked up): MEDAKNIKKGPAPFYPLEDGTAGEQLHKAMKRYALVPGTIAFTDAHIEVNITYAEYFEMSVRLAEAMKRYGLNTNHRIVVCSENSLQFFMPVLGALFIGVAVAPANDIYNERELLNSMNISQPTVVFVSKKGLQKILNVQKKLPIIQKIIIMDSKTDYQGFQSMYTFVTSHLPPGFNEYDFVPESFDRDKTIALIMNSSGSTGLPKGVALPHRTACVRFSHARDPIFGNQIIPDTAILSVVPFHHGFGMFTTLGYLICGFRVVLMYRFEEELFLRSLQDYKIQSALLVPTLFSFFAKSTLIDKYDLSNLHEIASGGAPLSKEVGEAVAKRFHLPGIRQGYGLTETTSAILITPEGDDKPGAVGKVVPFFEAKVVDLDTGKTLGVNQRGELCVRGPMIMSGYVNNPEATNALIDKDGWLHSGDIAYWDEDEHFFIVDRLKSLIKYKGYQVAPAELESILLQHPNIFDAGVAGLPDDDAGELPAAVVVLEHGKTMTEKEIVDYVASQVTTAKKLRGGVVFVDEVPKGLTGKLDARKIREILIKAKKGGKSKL
# Outline: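 Quantitative HTS format; KM concentrations of both substrates. Purified P. pyralis FLuc activity quantified from luminescence images.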
# [11] = qHTS assay to identify small molecule antagonists of the estrogen related receptor (ERR) signaling pathway - cell viability counter screen (AID 1224818);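 further: series mostly up to about 46 µM; viability measured after 17.5 h of compound exposure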
# Outline: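 Cytotoxicity check run alongside the ERR antagonist screen: cells exposed to test compounds 17.5 h at 37 C, viability taken as CellTiter-Fluor fluorescence intensity.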
# [12] = qHTS assay to identify small molecule agonists of the estrogen related receptor (ERR) signaling pathway (AID 1224820)
# Outline: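 Luminescence readout (One-Glo, 30 min RT) from NTP-supplied ERR cell line exposed to compounds for 18 h at 37 C. Cells seeded 2,000 per well and pre-incubated 6 h before pin-tool compound transfer.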
# [13] = tested on: estrogen-related receptor alpha (ERRalpha) with PGC-1alpha coactivator, human; assay: qHTS assay to identify small molecule antagonists of the estrogen related receptor signaling pathway with the pleiotropic PPARgamma coactivator (PGC) (AID 1224821; calls by dose curve)
# Outline: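 PGC/ERR reporter cells; 6 h pre-incubation 37 C/5% CO2; pin-tool compound in DMSO, 18 h 37 C; One-Glo added, 30 min RT; luminescence read. qHTS antagonist mode.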
# [14] = qHTS assay to identify small molecule antagonists of the estrogen related receptor signaling pathway with the pleiotropic PPARgamma coactivator (PGC) cell viability counter screen (AID 1224822;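 further: series mostly up to about 46 µM; viability read after 17.5 h compound exposure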)
# Outline: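 Viable cell signal (CellTiter-Fluor, 30 min, 37 C/5% CO2) was measured in PGC/ERR cells after a 17.5 h compound incubation.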
# [15] = qHTS assay to identify small molecule agonists of the estrogen related receptor signaling pathway with the pleiotropic PPARgamma coactivator (PGC) (AID 1224823)
# Outline: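 Luminescence readout (One-Glo, 30 min RT) from PGC/ERR cell line treated 18 h at 37 C with pin-tool-delivered DMSO compound solutions; cells plated 6 h before dosing. Quantitative HTS format.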
# [16] = qHTS assay to identify small molecule agonists of the retinoic acid receptor (RAR) signaling pathway (AID 1159553)
# Outline: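 Compounds dissolved in DMSO were pinned onto C3RL4 cells seeded the previous day, and plates were held 6 hr at 37 C. RARE-driven luciferase output was then read by luminescence.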
SMILES,Potency [1],Potency [2],Potency [3],outcome [4],Potency [5],Potency [6],Potency [7],Potency [8],Potency [9],Potency [10],outcome [11],outcome [12],Potency [13],Potency [14],outcome [15],Potency [16]
Nc1ccc(Cl)cc1C(=O)c1ccccc1,inactive,inactive,inactive,inactive,inactive,,,,,,,,,,,
ClCCN1CCOCC1,inactive,inactive,inactive,inactive,inactive,inactive,inactive,inactive,inactive,inactive,,,,,,
Oc1ccc(I)cc1,inactive,inactive,inactive,inactive,inactive,inactive,inactive,,inactive,inactive,,,,,,
N#Cc1ccccc1Cl,inactive,inactive,inactive,inactive,inactive,inactive,inactive,inactive,inactive,inactive,,,,,,
CCS(=O)(=O)c1cccnc1S(=O)(=O)NC(=O)Nc1nc(OC)cc(OC)n1,inactive,inactive,inactive,inactive,inactive,inactive,inactive,inactive,inactive,inactive,,,,,,
COP(=O)(CCC(=O)NCO)OC,inactive,inactive,inactive,inactive,inactive,inactive,inactive,inactive,inactive,inactive,,,,,,
Clc1ccc(-c2ccccc2)cc1,inactive,inactive,inactive,inactive,inactive,inactive,inactive,,inactive,,,,,,,
Clc1ccc(Oc2ccccc2)cc1,inactive,inactive,inactive,inactive,inactive,inactive,inactive,inactive,inactive,inactive,,,,,,
C=CC(=O)N(C)C,inactive,inactive,inactive,inactive,inactive,inactive,inactive,,inactive,inactive,,,,,,
C=CCOC(N)=O,inactive,inactive,inactive,inactive,inactive,inactive,inactive,inactive,inactive,inactive,,,,,,
c1ccc(OCC2CO2)cc1 (stereo not given),inactive,inactive,inactive,,inactive,inactive,inactive,inactive,inactive,,,,,,,
Clc1ccc(C(Cl)(Cl)Cl)c(Cl)c1,inactive,inactive,inactive,inactive,19.6 µM (active),inactive,inactive,inactive,,inactive,,,,,,
N#Cc1ccc(O)cc1,inactive,inactive,inactive,inactive,,inactive,inactive,inactive,inactive,inactive,,,,,,
C[C@@H](Oc1ccc(Cl)cc1Cl)C(=O)O,inactive,inactive,inactive,,inactive,inactive,inactive,inactive,inactive,inactive,,,,,,
N#CCCO,inactive,inactive,inactive,inactive,inactive,inactive,inactive,inactive,inactive,inactive,,,,,,
CC(=[OH+])/C=C(/C)[O-].CC(=[OH+])/C=C(\C)[O-].CC(=[OH+])/C=C(\C)[O-].[Fe],inactive,inactive,inactive,inactive,inactive,inactive,inactive,,inactive,39.9 µM (active),,,,,,
CC(C)CC(C)N (stereo not given),inactive,inactive,inactive,inactive,inactive,inactive,inactive,,inactive,inactive,,,,,,
N#CCc1ccc(Cl)cc1,inactive,inactive,inactive,inactive,inactive,inactive,inactive,inactive,inactive,inactive,,,,,,
CCOC(=O)c1ccccc1S(=O)(=O)NC(=O)Nc1nc(Cl)cc(OC)n1,inactive,inactive,inactive,inactive,inactive,inactive,inactive,inactive,inactive,inactive,,,,,,
COP(N)(=S)OC,inactive,inactive,inactive,inactive,inactive,inactive,inactive,inactive,inactive,inactive,,,,,,
CC(=O)Nc1ccc2c(c1)Cc1ccccc1-2,inactive,inactive,inactive,inactive,inactive,inactive,inactive,inactive,inactive,28.7 µM (active),,,,,,
CN(CCCC(O)c1cccnc1)N=O (stereo not given),inactive,inactive,inactive,inactive,inactive,inactive,inactive,inactive,inactive,inactive,,,,,,
C[C@]12CC[C@H](O)C[C@H]1CC[C@@H]1[C@@H]2C[C@@H](O)[C@]2(C)[C@@H](C3=CC(=O)OC3)CC[C@]12O,inactive,inactive,,,,inactive,inactive,,0.77 µM (active),inactive,,,,,,
ClC1=C(Cl)C2(Cl)C3C(Cl)C=CC3C1(Cl)C2(Cl)Cl (stereo not given),68.9 µM (active),61.4 µM (active) and inactive,43.8 µM (active),,34.7 µM (active),,inactive,inactive,68.6 µM (active),inactive,,,,,,

SMILES,Potency [1],Potency [2],Potency [3],outcome [4],Potency [5],Potency [6],Potency [7],Potency [8],Potency [9],Potency [10],outcome [11],outcome [12],Potency [13],Potency [14],outcome [15],Potency [16]
C1CCC2CCCCC2C1 (stereo not given),inactive,inactive,,inactive,inactive,inactive,inactive,,inactive,inactive,,,,,,
CC(C)(C)C(O)C(Oc1ccc(-c2ccccc2)cc1)n1cncn1 (stereo not given),inactive,27.3 µM (active),inactive,,54.9 µM (active),,,,,inactive,,,,,,
Nc1ccc(Sc2ccc(N)cc2)cc1,inactive,inactive,inactive,,,,inactive,inactive,,,inactive,inactive,inactive,inactive,inactive,
O=C(Nc1ccc2[nH]ccc2c1)c1cc2cc(F)ccc2n1Cc1cccc(F)c1,48.6 µM (active),43.3 µM (active),27.5 µM (active),,,,inactive,68.6 µM (active),61.1 µM (active),inactive,,,,,,
O=C1C=CC(=O)c2ccccc21,3.44 µM (active),1.54 µM (active),15.5 µM (active),,9.77 µM (active),,15.4 µM (active),27.3 µM (active),61.1 µM (active),20 µM (active),,,,,,
COS(=O)(=O)c1ccc(C)cc1,inactive,inactive,,inactive,inactive,inactive,inactive,inactive,inactive,inactive,,,,,,
NC(=O)c1ccc(N)nc1,1.22 µM (active),0.611 µM (active),,,13.8 µM (active),inactive,,,,inactive,,,,,,
CCC(C)c1cc(C(C)(C)C)cc(-n2nc3ccccc3n2)c1O (stereo not given),inactive,inactive,,,inactive,inactive,inactive,,inactive,inactive,,,,,,
CC(C)(c1ccc(O)c(-c2ccccc2)c1)c1ccc(O)c(-c2ccccc2)c1,43.3 µM (active),21.7 µM (active),17.4 µM (active),,24.5 µM (active),,54.5 µM (active),54.5 µM (active),61.1 µM (active),inactive,,,,,,
[Cl][Sn]([c]1ccccc1)([c]1ccccc1)[c]1ccccc1,0.411 µM (active),0.082 µM (active),10.4 µM (active),,0.585 µM (active),,4.61 µM (active),0.092 µM (active),1.16 µM (active),6.01 µM (active),,,,,,
Cn1[nH]nnc1=S,inactive,inactive,,inactive,inactive,49 µM (active),inactive,inactive,inactive,22.4 µM (active),,,,,,
O=C(NC(=O)c1c(F)cccc1F)Nc1cc(Cl)c(OC(F)(F)C(F)F)c(Cl)c1,inactive,inactive,,,inactive,inactive,inactive,inactive,inactive,inactive,,,,,,
C[C@@H]1O[C@@H](O[C@@H]2C=C3CC[C@@H]4[C@H](CC[C@]5(C)[C@@H](c6ccc(=O)oc6)CC[C@]45O)[C@@]3(C)CC2)[C@H](O)[C@H](O)[C@H]1O,21.1 µM (active),15 µM (active),,,,inactive,inactive,,0.0298 µM (active),inactive,,,,,,inactive
ClC1=C(Cl)[C@]2(Cl)[C@@H]3[C@@H](Cl)[C@@H](Cl)C[C@@H]3[C@@]1(Cl)C2(Cl)Cl,inactive,inactive,,inactive,inactive,inactive,inactive,inactive,inactive,inactive,,,,,,
Cc1ccc(CCl)cc1,inactive,inactive,,inactive,inactive,inactive,inactive,inactive,inactive,inactive,,,,,,
Oc1cccc(-c2ccccc2)c1,inactive,inactive,inactive,inactive,inactive,,inactive,inactive,inactive,35.6 µM (active),,,,,,
CCOP(=S)(OCC)SCS(=O)(=O)C(C)(C)C,inactive,inactive,inactive,inactive,inactive,,inactive,inactive,inactive,inactive,,,,,,
CCCCCCCCCCBr,inactive,inactive,inactive,inactive,inactive,,inactive,inactive,inactive,inactive,,,,,,
NC(=O)CCl,inactive,inactive,inactive,inactive,inactive,,inactive,inactive,,inactive,,,,,,
CC(=O)/C=C/c1ccc2c(c1)OCO2,inactive,inactive,,,inactive,inactive,inactive,inactive,,45 µM (active),,,,,,
CN(C)S(=O)(=O)N(SC(F)(Cl)Cl)c1ccccc1,5.45 µM (active),4.86 µM (active),34.7 µM (active),,21.9 µM (active),,48.6 µM (active),,30.6 µM (active),35.6 µM (active),,,,,,
SCc1ccco1,inactive,inactive,inactive,,inactive,,inactive,,,inactive,,,,,,
COC(=O)N(C(=O)N1COC2(C(=O)OC)Cc3cc(Cl)ccc3C2=N1)c1ccc(OC(F)(F)F)cc1 (stereo not given),inactive,23.7 µM (active),inactive,,inactive,,inactive,,,inactive,,,,,,
ClC1=C(Cl)[C@]2(Cl)[C@@H]3[C@@H](Cl)[C@H](Cl)C[C@@H]3[C@@]1(Cl)C2(Cl)Cl,inactive,inactive,,inactive,inactive,inactive,inactive,inactive,inactive,inactive,,,,,,
